# Results as given in PubChem BioAssay (EPA / NIEHS).
# Where “and” joins values, the source holds several entries; their conditions need not be identical. Identical values can stand only once. Calls of active or inactive are those of the source. Rule for the calls: active = hit-call score of the fitted dose curve at least 0.9, where 1 is the maximum; inactive = score below 0.9.
# Read-out: KRT18 (gene 3875)
# Assay: BSK_BF4T_Keratin818: BioMAP Diversity Plus: BF4T Assay for Keratin 818 Biomarker Activity (AID 2284266)
# Conditions: primary human bronchial epithelial cells with fibroblasts
# Method: BSK_BF4T is a cell-based, multiplexed-readout assay that uses bronchial epithelial cells and dermal fibroblasts, a human vascular primary cell, with measurements taken at 24 hours after chemical dosing in a microplate: 96-well plate.BSK_BF4T_Keratin818 is an assay component measured in the BSK_BF4T assay. It measures Keratin 8/18 antibody related to regulation of gene expression using ELISA technology.Data from the assay component BSK_BF4T_Keratin818 was analyzed at the endpoint, BSK_BF4T_Keratin818, in the positive analysis fitting direction relative to DMSO as the negative control and baseline of activity. Using a type of binding reporter, gain or loss-of-signal activity can be used to understand protein changes. To generalize the intended target to other relatable targets, this assay endpoint is annotated to the 'cell adhesion molecules' intended target family, where the subfamily is 'keratin'.
# The levels of cell surface (or secreted, indicated by the prefix "s") biomarker endpoints were measured by ELISA. Overt cytotoxicity to cells in confluent adherent cultures (all systems other than the BT system) was assessed by measuring total protein levels using sulforhodamine B (SRB) staining in parallel cultures at the time of biomarker measurements, indicated as SRB endpoints. For proliferation assays for adherent cell types, individual cell types are cultured at sub-confluence and relative cell numbers quantified by SRB staining at time points optimized for each system (48 h: 3C and CASM3C systems; 72 h: BT and HDF3CGF systems; 96 h: SAg system). SRB was performed by staining cells with 0.1% SRB after fixation with 10% TCA and reading wells at 560 nm.Viability and proliferation of PBMC (T cells) was quantified by Alamar Blue reduction for the SAg and BT systems. For PBMC viability (referred to as PBMC Cytotoxicity within the assay endpoint names), cells were plated (75,000/well in a 96-well plate) and then chemical samples added for 1 h before addition of activators, SEB and TSST-1 (20 ng/mL final concentration each). Cells were incubated for 90 h. Then, Alamar Blue (20 uL/well) (Invitrogen, Cat DAL1100) was added for 6 h, and the plates were read with a fluorescence microplate reader at 546/580 nm (excitation/emission). For PBMC proliferation, cells were plated and activated as above but incubated for only 16 h prior to addition of Alamar Blue. Plates were read after 6 h.
Compound,outcome,AC50
O=P(O)(O)CCC(F)(F)C(F)(F)C(F)(F)C(F)(F)C(F)(F)C(F)(F)F,inactive,
C=CC(=O)OCCC(F)(F)C(F)(F)C(F)(F)C(F)(F)C(F)(F)C(F)(F)C(F)(F)C(F)(F)F,inactive,
O=C(O)CCC(F)(F)C(F)(F)C(F)(F)C(F)(F)C(F)(F)F,inactive,
O=S(=O)(O)C(F)(F)C(F)(F)C(F)(F)C(F)(F)C(F)(F)C(F)(F)C(F)(F)C(F)(F)C(F)(F)C(F)(F)F,inactive,
O=C(O)CCC(F)(F)C(F)(F)C(F)(F)C(F)(F)C(F)(F)C(F)(F)F,inactive,
O=C(O)C(F)(F)OC(F)(F)C(F)(F)OC(F)(F)C(F)(F)OC(F)(F)C(F)(F)C(F)(F)C(F)(F)F,,14.6 µM (active) and 7.97 µM (active)
CN(CCO)S(=O)(=O)C(F)(F)C(F)(F)C(F)(F)C(F)(F)C(F)(F)C(F)(F)C(F)(F)C(F)(F)F,inactive,
O=P(O)(O)CCC(F)(F)C(F)(F)C(F)(F)C(F)(F)C(F)(F)C(F)(F)C(F)(F)C(F)(F)F,inactive,
O=C(CC(=O)C(F)(F)C(F)(F)C(F)(F)F)c1cccs1,,23.1 µM (active) and 28 µM (active)
CN(Cc1cnc2nc(N)nc(N)c2n1)c1ccc(C(=O)N[C@@H](CCC(=O)O)C(=O)O)cc1,inactive,
OCC(F)(F)C(F)(F)C(F)(F)C(F)(F)C(F)(F)C(F)(F)C(F)(F)C(F)(F)C(F)(F)C(F)(F)C(F)(F)F,inactive,
